L major viab – inhibitors of Leishmania major promastigote growth | inhibition, % at 10 µM | AID 1063 | Leishmania major promastigotes, resazurin fluorescence viability | 200,000 tested, 9% active; in the data active = inhibition above about 50%;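 also: promastigotes grown with compound for 44 hours at 28 °C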
RAM inhibit – inhibitors of the yeast RAM network; S. cerevisiae dse1pr::URA3 reporter, 5-FOA growth OD615, 2 d; analog-sensitive cbk1-as2 kinase mutant strain; inhibition, % at 50 µM; 190,000 tested, 1.8% active; AID 868;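 active = inhibition above a set limit, 3 SD over mean compound inhibition, cut at about 8.4% in these data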;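 also: 0% = DMSO-only wells with no growth and 100% = 10 µM 1-NA-PP1 full growth; inhibition rescues growth on 5-FOA so higher OD means more RAM inhibition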
WT yeast gro inh – growth inhibition of WT yeast, mitochondrial fusion screen | mitochondrial fusion phenotypic screen, WT strain | inhibition, % at 10 µM | 190,000 tested, 2.1% active | AID 1362; in the data active = inhibition above about 58%; tested in S. cerevisiae
CHOP inhibitor – CHOP inhibition in unfolded protein response | inhibition, % at 10 µM | AID 2732 | 220,000 tested, 3.8% active | CHO-K1 CHOP-promoter luciferase, tunicamycin-induced, 15-18 h;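 active = compounds that reduced the stress-induced luciferase reporter signal by more than about 70% of percent inhibition, limit read from the data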;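 also: 0% = tunicamycin plus vehicle and 100% = wells without tunicamycin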
Active calls of the source: *; · = no result shown. Shown are actives, neighbours in structure and some others; about 13% of the full set was active somewhere.

SMILES	L major viab	RAM inhibit	WT yeast gro inh	CHOP inhibitor
CCOC(=O)C1=C(c2cccc(Oc3ccccc3)c2)NC(=S)NC1C (stereo not given)	43.2	4.4	64.2*	37.7
COc1ccc(/C=C/C(=O)c2ccccc2O)cc1	2.7	1.9	35.2	-42.5
CCc1ccc(/C=C2\SC(=S)N(CCCC(=O)Nc3nccs3)C2=O)cc1	0.9	4.4	0.9	78.4*
CCCOc1ccc(OCCOCCNCc2ccccc2)cc1	98.1*	0.8	14.4	11.3
Cc1ccc(NC(=S)N(CCN(C)C)Cc2cc3cccc(C)c3[nH]c2=O)cc1	26.6	-0.7	10.0	-24.5
CSc1ccccc1C(=O)C1CCCN(S(=O)(=O)N(C)C)C1 (stereo not given)	88.7*	0.0	5.8	-29.9
C=CCn1c(-c2cc3c(s2)CCC(CC)C3)n[nH]c1=S (stereo not given)	-7.0	3.1	74.2*	68.7
CC(C)CC(NC(=O)c1ccc(Cl)cc1)C(=O)OCc1cc([N+](=O)[O-])cc2c1OCOC2 (stereo not given)	4.7	1.5	6.7	30.8
OCc1ccnc2c(O)cccc12	99.9*	-0.8	52.5	-19.8
Cc1cc(C(F)(F)F)n2nc(-c3cnn(C)c3C(F)(F)F)c(Br)c2n1	-6.4	0.1	5.3	1.5
FC(F)(F)c1cc(Sc2ccccc2)nc(-c2ccccn2)n1	2.8	-0.9	64.8*	71.2*
O=C(NCc1ccco1)c1ccc(-c2ccc(Cl)cc2)o1	-0.7	1.1	10.5	18.8
Clc1ccccc1COc1ccc(/C=N/n2cnnc2)cc1	39.1	-0.6	31.7	-1.0
O=P(Cc1cc(Br)cc(Br)c1OCCO)(c1ccccc1)c1ccccc1	·	·	·	-14.1
O=C(O)c1ccc(NC(=S)NC(=O)c2cccc(COc3ccccc3)c2)cc1	-8.0	6.4	91.1*	-4.6
COc1ccc(-c2ccnc(SCC(=O)N3CCN(c4ccccc4)CC3)n2)cc1	·	·	·	27.5
C[C@@H](c1ncncc1F)[C@](O)(Cn1cncn1)c1ccc(F)cc1F	·	·	-70.7	3.8
CCN(CC)c1ccc(/C=C(/C#N)c2nc3ccc(C)cc3[nH]2)c(OC(C)C)c1	99.6*	0.1	27.6	54.4
CCN1C(=O)C(CC(=O)Nc2ccc(OC)cc2)N(CCCN2CCN(c3ccc(OC)cc3)CC2)C1=S (stereo not given)	72.2*	1.9	-6.0	45.6
Cc1cccc(C(=O)N2CCC(Cc3ccccc3)CC2)c1[N+](=O)[O-]	52.6*	2.5	7.4	56.4
O=[N+]([O-])c1cc(Cl)c2cccnc2c1O	-2.1	0.1	47.7	-6.5
CNC(=O)C1=C(C)NC(=S)NC1c1cc2c(cc1OC)CCCC2 (stereo not given)	-3.7	1.1	-6.1	16.1
CCCCN(C(=O)CSc1nnc(-c2ccccc2OC)n1C)c1c(N)n(Cc2ccccc2)c(=O)[nH]c1=O	60.9*	1.3	-2.4	-2.9
CC(=O)c1cnn(-c2c(Cl)cc(Cl)cc2Cl)c1C	·	·	·	4.0
CCC(C)(NC(=O)Cc1c[nH]c2ccccc12)C(=O)NC1CCCCC1 (stereo not given)	-4.0	-0.5	-3.1	15.1
SMILES	L major viab	RAM inhibit	WT yeast gro inh	CHOP inhibitor
CC(=C/C(=O)O)/C=C/c1ccc([N+](=O)[O-])cc1	4.2	1.9	-22.6	1.4
O=C(CN(Cc1ccco1)C(=O)CCC(=O)Nc1ccccn1)NCCc1ccccc1	98.0*	1.5	-6.8	24.2
CCC(C)Sc1nc2c(c(=O)[nH]1)C(c1cccs1)C1=C(CCCC1=O)N2 (stereo not given)	-1.8	2.1	-7.6	82.4*
CCc1ccn2cc(-c3ccc4c(c3)OCO4)nc2c1	·	·	·	77.7*
O=C(COC(=O)c1ccc2[nH]c3c(c2c1)CCCC3)Nc1ccccc1Cl	7.4	4.3	7.8	-29.0
Cc1cc(C)c(C)c(S(=O)(=O)NCC(=O)Nc2sc3c(c2C(N)=O)CCCC3)c1C	17.3	4.3	12.2	94.6*
CN(C)S(=O)(=O)c1cccc(NC(=O)c2ccc(OC(F)(F)F)cc2)c1	56.9*	3.0	13.8	39.6
CCOc1ccc(OCCOCCNCCOC)cc1	70.0*	0.3	-0.9	17.3
O=C(/C=C/c1ccc(Br)cc1)NC1CCCCCC1	-4.0	3.8	21.3	29.0
ClC(/C=N/n1cnnc1)=C/c1ccccc1	·	·	·	-68.1
CCc1cc2c(N3CCN(c4ccccc4)CC3)ncnc2s1	2.7	-1.5	-1.4	77.0*
